From PubChem BioAssay come the findings set out here.

SMILES strings stand for the structures. Active and inactive are the calls of the source.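 The calls were made as follows: active = inhibition above the hit cutoff set in the earlier primary screen (cut at about 27% in these data); inactive = the rest.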

Sequence of Protein phosphatase methylesterase 1 (Homo sapiens) (Q9Y570 whole entry, looked up): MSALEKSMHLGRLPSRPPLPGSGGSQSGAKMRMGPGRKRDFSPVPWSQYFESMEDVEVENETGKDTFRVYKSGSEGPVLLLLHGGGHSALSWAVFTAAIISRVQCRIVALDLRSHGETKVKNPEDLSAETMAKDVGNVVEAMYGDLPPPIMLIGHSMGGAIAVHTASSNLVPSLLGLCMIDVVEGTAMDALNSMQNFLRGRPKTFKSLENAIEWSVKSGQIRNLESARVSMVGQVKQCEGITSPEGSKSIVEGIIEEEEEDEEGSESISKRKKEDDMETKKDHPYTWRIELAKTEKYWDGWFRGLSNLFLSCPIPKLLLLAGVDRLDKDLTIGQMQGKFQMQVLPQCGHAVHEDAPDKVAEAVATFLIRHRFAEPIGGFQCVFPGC

This assay has as its target Protein phosphatase methylesterase 1 (Homo sapiens) (UniProt Q9Y570). Put plainly: human PME-1 methylesterase inhibition confirmation – biochemical, fluorescence polarization, FP-Rh probe, triplicate (AID 2171).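 Also: 0% = enzyme with DMSO and 100% = wells lacking PME-1.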 Particulars: recombinant PME-1, FP-Rh probe fluorescence polarization; at 5.9 µM; stronger effect = higher value. Background: Fluorescence polarisation rises when a labelled molecule tumbles more slowly, as on binding a larger partner.
For the compound `Fc1cc(F)c2nc(Nc3nc4cc5c(cc4s3)OCO5)sc2c1`, the inhibition – broadly, the relative decrease from the control value, in per cent – is 29.5% (active).
With `O=C(CNc1cccc2ccccc12)N/N=C/c1cccc(Oc2ccccc2)c1` the figure was 31.1% (active).
With `COc1ccc(-c2nc(-c3cccs3)c(-c3cccs3)[nH]2)cc1O` the figure was 39.6% (active).
With `Cc1ccc2nsnc2c1NS(=O)(=O)c1c(C)ccc2nsnc12` the figure was 22.3% (inactive); with `Cc1csc(NC(=O)c2sc3nc(-c4cccs4)ccc3c2N)n1`, 42.6% (active); with `Cc1ccc(NC(=S)NC(=O)c2ccc(-c3ccc(Cl)cc3)o2)c(O)c1`, 22.9% (inactive).
Consider `CCN1C(=O)/C(=C2/Sc3ccccc3N2CC)S/C1=N\c1ncn[nH]1`, for which the inhibition is 42.6% (active).
With `Cc1cccc(NC(=S)N/N=C/c2c[nH]c3ccccc23)c1`, the inhibition is 33.3% (active).
With `O=C1CC(N(O)c2ccccc2)C(=O)N1c1cc(Cl)cc(Cl)c1` (stereo not given) the figure was 5.35% (inactive).
Take `Cc1c(Cl)cccc1Nc1nc(N)nc(CSc2nc3ccccc3s2)n1`: the inhibition was 25.1% (inactive).
With `Cc1ccc(-c2csc(-c3c[nH]c4ccccc34)n2)cc1` the figure was 11.1% (inactive).
With `CCCCn1c(NC(=O)c2ccccc2Cl)c(C#N)c2nc3ccccc3nc21` the figure was 19.9% (inactive); with `CCOc1ccccc1/C=C(\C#N)C(=O)Nc1cccc(C(=O)O)c1`, 5.46% (inactive); with `N#CCCN(CCC#N)C(=O)C1c2ccccc2Oc2ccccc21`, -4.23% (inactive).
In the case of `CCc1cccc2cc3c(N)c(C(=O)Nc4ccc(S(=O)(=O)N5CCCC5)cc4)sc3nc12`, the inhibition was -1.66% (inactive).
With `CCOC(=O)C1=C(C)Nc2ccccc2N/C1=N\S(=O)(=O)c1cccc(Cl)c1` the figure was 18.7% (inactive); with `COc1ccc(N/N=C(\C=N\O)C(=O)c2ccc(OC)cc2)cc1`, 58.9% (active); with `Cc1cc(SCC(=O)N/N=C/c2ccc(O)c(O)c2O)c(C)cc1Br`, -9.75% (inactive).
As to `O=C(O)/C(CC(=O)c1ccc(Cl)cc1)=N/Nc1ccc([N+](=O)[O-])cc1[N+](=O)[O-]`, the inhibition was 42.7% (active).
With `Oc1ccc(N=Cc2ccc(OCc3ccccc3)cc2)cc1` the figure was 6.36% (inactive); with `COc1cccc(-c2nnc(Nc3nc4c(F)cccc4s3)o2)c1`, 46.2% (active); with `O=C1c2c(O)cccc2Cc2cccc(O)c21`, 23.4% (inactive).
With `N#C/C(=C/c1ccc(N2CCCC2)c([N+](=O)[O-])c1)c1nc2ccccc2[nH]1` the figure was 30.9% (active); with `CCn1cc(C(=O)NCCCN2CCC(C)CC2)c(=O)c2cc(S(=O)(=O)N(C)C3CCCCC3)ccc21`, 31.6% (active); with `COc1ccc(NC(=O)C2CCN(C(=O)c3cccs3)CC2)cc1OC`, 5.2% (inactive).
With `Cc1cc(C(=O)N/N=C/c2cccc([N+](=O)[O-])c2)c(C)n1-c1ccccc1` the figure was -3.77% (inactive); with `O=C1CN(C(=O)c2cc3ccccc3oc2=O)C(c2ccccc2)c2cc(F)ccc2N1` (stereo not given), 18.1% (inactive).
Take `COc1ccccc1NC(=O)c1cc2ccc(O)cc2o/c1=N\O`: the inhibition was 19.6% (inactive).
Turning to `Cc1[nH]c2ccccc2c1/C=N/Nc1nc(Nc2ccccc2)nc(N2CCOCC2)n1`, the inhibition is 34.2% (active).
With `Cc1ccc(-c2nc(Nc3ccc(O)cc3)c3ccccc3n2)cc1`, the inhibition was 6.25% (inactive).
Regarding `O=c1[nH]c(C2CCN(S(=O)(=O)c3ccc(F)cc3)CC2)nc2c1nnn2Cc1ccc2c(c1)OCCO2`, the inhibition was 41% (active).
Turning to `O=C(N/N=C/c1ccc(O)c(O)c1)c1ccc(CSc2cccc3cccnc23)cc1`, the inhibition was -3.59% (inactive).
With `Cc1cccc(C)c1NS(=O)(=O)c1ccc(NC(=O)c2ccc(Cl)c([N+](=O)[O-])c2)cc1` the figure was -96.3% (inactive); with `C/C(=N\NC(=O)c1ccc(N/N=C(\C)c2ccc(O)cc2)cc1)c1ccc(O)cc1`, 43.4% (active).
For `O=C1c2cccc3c(N4CCCCC4)ccc(c23)C(=O)N1c1cccc(O)c1`, the inhibition was -13.8% (inactive).
With `O=C(CNc1ccc2ccccc2c1)N/N=C/c1cc2ccccc2nc1Cl` the figure was 22.6% (inactive); with `O=c1[nH]nc(CNc2ccc(O)cc2)c2ccccc12`, 8.74% (inactive).
For `CCC(C)c1ccc(S(=O)(=O)N2CCN(C(=O)COc3ccc4c(C)cc(=O)oc4c3)CC2)cc1` (stereo not given), the inhibition was 0.33% (inactive).
For the compound `Nc1c(N=Nc2ccccc2F)c(=O)[nH]n1-c1ccccc1`, the inhibition is 30.1% (active).
With `Cc1cc(NC(=O)CSc2nc3ccccc3c(=O)n2C2CCCC2)no1` the figure was 3.59% (inactive).
